ANO1 activ: activators or potentiators of mouse TMEM16A chloride channel. AID 623877. HEK293 TMEM16A/YFP-H148Q/I152L, iodide quench fluorescence; hits give low values. B-score at 10 µM. 340,000 tested, 0.3% active;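 active = fluorescence-ratio B-score plate-corrected deviation score at least 3 library SD below zero, with starting fluorescence score within 5 deviations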;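 also: channel opened by trigger with iodide after compound preincubation; score built on the fluorescence ratio of max minus min over baseline; more negative score means more quench and so TMEM16A activation or potentiation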
MEKK2 mut-MEK5: signal of MEK5 binding to mutant human MEKK2 PB1 domain. bead flow cytometry, Alexa488-MEK5 binding to MEKK2 mutant. percent response, % at 10 µM. 290,000 tested, 0.35% active; in the data active = percent response above about 24%, passing the limit was not always enough
NTR1 ag: NTR1 (human) agonism; P30989; NTR1-U2OS beta-arrestin-GFP spot imaging, agonist mode; activation, % at 20 µM; 330,000 tested, 0.17% active;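 active = activation at or above 40% of the spot to cytoplasm intensity ratio, with at least 20 cells analyzed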;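 also: 0% = DMSO without peptide and 100% = 100 nM NTR1 peptide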
ANO1 block: inhibitors of mouse TMEM16A calcium-activated chloride channel; HEK293 TMEM16A/YFP iodide influx fluorescence, ionomycin; normalized B-score (activity score, 25-100; higher = stronger inhibition) at 10 µM; 310,000 tested, 1.2% active; AID 588511;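 active = ratio plate-corrected score three or more library SD toward inhibition, starting fluorescence score within five deviations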;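 also: score derived from kinetic fluorescence span divided by baseline fluorescence per well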
MEKK2wt PB1 HTS: raises or lowers MEK5 binding to wildtype human MEKK2 PB1 domain; Q9Y2U5; bead flow cytometry, Alexa488-MEK5 binding to MEKK2 WT; actives lie on both sides; binding response (% of control), % at 10 µM; 290,000 tested, 1.1% active; AID 1531; in the data active = binding response below about 67% or above about 130%
MEKK3 PB1 HTS: MEKK3-MEK5 PB1 interaction, increase or decrease | AID 1529 | Q99759 | bead-based flow cytometry, Alexa488-MEK5 binding to MEKK3; actives lie on both sides; 0 = blocked by unlabeled MEK5, 100 = vehicle | 290,000 tested, 1.4% active | binding response (% of control), % at 10 µM;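 active = binding response more than 3 SD above or below the average of its plate-row segment, actives on both sides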;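 also: Alexa488 bead fluorescence after subtracting the streptavidin-only scavenger bead signal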
Target sequence (Q99759 whole entry, looked up): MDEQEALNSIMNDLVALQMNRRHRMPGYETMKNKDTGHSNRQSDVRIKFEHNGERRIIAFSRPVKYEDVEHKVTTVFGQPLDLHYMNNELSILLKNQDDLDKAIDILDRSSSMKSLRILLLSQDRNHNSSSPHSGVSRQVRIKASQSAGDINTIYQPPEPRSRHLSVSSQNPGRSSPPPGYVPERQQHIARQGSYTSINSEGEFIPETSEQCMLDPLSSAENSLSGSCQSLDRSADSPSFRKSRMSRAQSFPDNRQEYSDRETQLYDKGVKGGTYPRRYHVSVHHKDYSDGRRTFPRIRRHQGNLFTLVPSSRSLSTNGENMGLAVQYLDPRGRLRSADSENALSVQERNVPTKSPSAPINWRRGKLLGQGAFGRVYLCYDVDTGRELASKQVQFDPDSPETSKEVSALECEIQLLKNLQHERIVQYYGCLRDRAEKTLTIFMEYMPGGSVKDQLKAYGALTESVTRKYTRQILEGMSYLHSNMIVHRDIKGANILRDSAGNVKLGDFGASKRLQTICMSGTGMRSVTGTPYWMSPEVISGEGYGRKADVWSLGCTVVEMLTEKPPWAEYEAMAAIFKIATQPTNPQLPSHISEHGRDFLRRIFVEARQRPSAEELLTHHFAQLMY
MEKK2wt confirm: raises or lowers MEK5 binding to wildtype human MEKK2, retest; shares compounds with MEKK3 PB1 HTS; bead flow cytometry, Alexa488-MEK5 binding to MEKK2 WT; actives lie on both sides; binding response (% of control), % at 10 µM; 5,900 tested, 2.4% active; AID 1892; in the data active = binding response below about 16% or above about 210%; inactive = in between
MEKK2mut-MEK5: signal of MEK5 binding to mutant human MEKK2, retest. 5,900 tested, 2% active. AID 1893. bead flow cytometry, Alexa488-MEK5 binding to MEKK2 mutant. shares compounds with MEKK3 PB1 HTS. percent response, % at 10 µM; in the data active = percent response mostly above about 71%, no sharp cut-off; inactive = mostly below about 38%;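 also: higher means compound restores mutant binding toward wildtype level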
MEKK3-MEK5 inh: MEKK3-MEK5 PB1 inhibition, single concentration confirmation | 5,900 tested, 1.8% active | shares compounds with MEKK3 PB1 HTS | bead flow cytometry, Alexa488-MEK5 binding to MEKK3; hits give low values | binding response (% of control), % at 10 µM;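 active = binding response below 72% of control, or above a set upper limit, though filed actives all read lower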;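 also: 100% = DMSO only wells and 0% = binding blocked by excess unlabeled MEK5; lower values mean stronger disruption of MEK5 binding to MEKK3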
NTR1 ag conf: NTR1 (human) agonism, confirmed; shares compounds with NTR1 ag; NTR1-U2OS beta-arrestin-GFP translocation imaging; activation, % at 20 µM; 480 tested, 38% active; AID 504550;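 active = mean activation at 20 µM of at least 40%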;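 also: 0% = DMSO without peptide and 100% = 100 nM NTR1 peptide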
An asterisk follows results filed as active; i = inactive; ? = inconclusive; · = not tested or not shown; ! = a repeat was not active; [ ] = another dose, or the depositor's remark. In the library only some 3.4% were active in any assay of this set; here they are far more common.

SMILES	ANO1 activ	MEKK2 mut-MEK5	NTR1 ag	ANO1 block	MEKK2wt PB1 HTS	MEKK3 PB1 HTS	MEKK2wt confirm	MEKK2mut-MEK5	MEKK3-MEK5 inh	NTR1 ag conf
CCN(Cc1ccccc1)S(=O)(=O)CCNC(=O)c1ccccc1	i	·	1	i	·	·	·	·	·	·
CN1CCN(CCCNC(=O)C2CCN(c3nnc(-n4cccc4)s3)CC2)CC1	i	·	0	i	·	·	·	·	·	·
COc1cc2c(cc1NC(=O)c1ccc3c(c1)OCO3)oc1ccccc12	i	-34	5	i	-5.0*[inhibitor]	99	95	-4	99	·
Cc1cc(C)nc(SCC(=O)n2c3c(c4ccccc42)CCCC3)n1	i	0	7	i	106	153*	105	5	104	·
Cc1cc(N2CCN(C)CC2)ccc1NC(=O)c1cccc(S(=O)(=O)N2CCc3ccccc3C2)c1	i	5	42*	i	195*	105	126	8	98	38
O=Cc1ccc(Sc2nnc(-c3ccccc3)o2)c([N+](=O)[O-])c1	i	-2	?	i	87	97	·	·	·	8
CCCCCCOc1ccc(/C(C)=N/NC2=NCCN2)cc1[N+](=O)[O-]	i	46	41*	i	203*	109	226*	68	112	46*
CCCCn1c(N)c(-c2nc3ccccc3s2)c2c([N+](=O)[O-])nn(C)c(=O)c21	i	-3	61*	i	100	82*[inhibitor]	112	5	97	5
Cc1nn(C)c(C(=O)N2CCN(C(=O)c3ccco3)CC2)c1Br	i	-17	3	i	34*[inhibitor]	82	101	6	103	·
COc1cc2c3nnc(-c4ccc(F)cc4)c-3cn(Cc3ccc(C)cc3)c2cc1OC	i	50*	112*	i	179*	116	204	74*	109	96*
COc1ccc(-c2cc(C(=O)Nc3sc4c(c3C#N)CCCC4)c3ccccc3n2)cc1	i	-2	·	i	95	106	·	·	·	·
CCOc1ccc2c(c1)c(N=NC(=N)N)c(O)n2C	i	1	0	i	104	128*	107	4	104	·
Cc1c(NC(=O)c2ccccc2F)c(=O)n(-c2ccccc2)n1C	i	-32	0	i	41*[inhibitor]	23*[inhibitor]	101	2	106	·
COc1ccc(-c2nnc(SCCC(=O)O)n2-c2ccccc2)cc1OC	i	6	0	i	100	98	·	·	·	·
Cc1cc(F)ccc1S(=O)(=O)Nc1ccccc1C(=O)Nc1ccccc1-c1nc2ccccc2[nH]1	i	1	53*	i	122	134*	109	0	99	72*
Cc1ccc(S(=O)(=O)N2[C@@H](c3ccccc3)C(C(=O)O)=CC[C@H]2c2cccc(Cl)c2)cc1	i	·	5	i	·	·	·	·	·	·
Cc1cc(OCc2cc(C(=O)NCCN3CCCCC3CO)no2)cc(C)c1Cl (stereo unspecified)	i	19	2	i	136*	106	133	18	106	·
C#CCN1Cc2ccccc2Oc2cc(Br)ccc2S1(=O)=O	·	·	2	·	·	·	·	·	·	·
CCc1cccc(C)c1NC(=O)C(c1ccccc1)N1CCC1=O (stereo unspecified)	i	-2	-1	i	96	101	·	·	·	·
CCOc1ccc2[nH]c3c(N4CCc5ccccc5C4)ncnc3c2c1	i	42	50*	i	187*	115	199	46	110	0
Cc1cccc(Nc2nnc(SCC(=O)Nc3ccccc3[N+](=O)[O-])s2)c1	i	-1	5	i	95	88	·	·	·	·
CCCCCCCCCCOC(=O)Cn1c(COc2ccc(OC)cc2)[n+](C)c2ccccc21	i	80*	50*	25*!	256*	120	266*	79*	108	65*
O=C(CCc1ccccc1O)N/N=C/c1ccc(Sc2cccc3cccnc23)o1	i	-7	0	i	85	93	·	·	·	·
CSc1nnc(-c2cc(C)on2)n1-c1ccccc1	i	-1	0	i	103	105	·	·	·	·
COC(=O)c1ccc2c(c1)C(C)(C)C(/C=C/c1ccccc1O)=[N+]2C	i	-8	50*	i	-1.0*[inhibitor]	68	89	-3	87	51*
SMILES	ANO1 activ	MEKK2 mut-MEK5	NTR1 ag	ANO1 block	MEKK2wt PB1 HTS	MEKK3 PB1 HTS	MEKK2wt confirm	MEKK2mut-MEK5	MEKK3-MEK5 inh	NTR1 ag conf
O=C(c1ccc(-c2ccccc2Cl)o1)N1CCN(S(=O)(=O)c2cccs2)CC1	i	·	17	i	·	·	·	·	·	·
Cc1ccc(NC(=O)CSc2ncn[nH]2)c([N+](=O)[O-])c1	i	·	0	·	·	·	·	·	·	·
COc1cc(C(CCN2CCCC2)c2c(OC)cc(OC)c3c(-c4ccccc4)cc(=O)oc23)cc(OC)c1OC (stereo unspecified)	i	26*	41*	i	140*	112	119	11	104	16
Cc1ccc(S(=O)(=O)NC2CCCC2)cc1C(N)=O	i	8	1	i	108	102	·	·	·	·
CCN1CCN(c2ccc(S(=O)(=O)N3CCCCC3)cc2NC(=O)CCNC(C)=O)CC1	i	·	·	·	·	·	·	·	·	·
COc1cccc(CNC(=O)CN2C(=O)COc3ccc(S(=O)(=O)N4CCCC4)cc32)c1	i	4	0	i	102	101	·	·	·	·
O=C(Cn1cc(/C=N/NC(=O)c2ccccc2Br)c2ccccc21)Nc1ccc(F)cc1	i	-2	-1	i	99	101	·	·	·	·
COc1cc2c3nnc(-c4ccc(F)cc4)c-3cn(Cc3cccc(F)c3)c2cc1OC	i	-3	65*	i	53	39*[inhibitor]	88	-8	73	71*
Cc1ccc(OC(F)F)c(NC(=O)Nc2cccc(C(F)(F)F)c2)c1	i	55*	43*	i	203*	108	134	6	103	14
CCCN1C(=O)/C(=C/c2c(NCCCOCC)nc3c(C)cccn3c2=O)SC1=S	i	1	·	·	94	106	·	·	·	·
